These results are taken from PubChem BioAssay (NCATS).

Each structure is given as a SMILES string. Inconclusive results are not listed. Active and inactive are the calls of the source. The call rests on the fitted dose curve; in most records, active means well fitted inhibition curve with a large enough effect; inconclusive means small, poorly fitted or top-dose-only effect; inactive means no such curve, though single readings can be large or run the other way.
On the % scale 0 is the no-effect control and ±100 the full control effect; potency means the concentration at half of the fitted maximal effect.

This experiment is described as follows: qHTS for Hypoxia signaling pathway (HIF-1) antagonists against the NCATS CANVASS Library (AID 1347374). Further: nearly all actives have a fitted effect of over 60% in size.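 On activity change, negative = inhibition: HRE-bla ME-180 cells stimulated with cobalt chloride to stabilize HIF-1alpha.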 The settings on record: HRE-bla ME-180 cells, HIF-1 beta-lactamase reporter, CoCl2; series mostly up to 38.3 µM; activity change, negative = inhibition: at the top concentration. In short, it runs like this: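 Antagonism scored as loss of CoCl2-driven (60 uM stock added) HRE beta-lactamase signal, read by CCF4 FRET at 460/530 nm. Compounds were tested in an 11-point series on ME-180 reporter cells for 17 hrs at 37C, with parallel CellTiter-Glo cytotoxicity.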
Consider `O[C@H]1C=C2[C@H]3CN(Cc4cc5c(cc43)OCO5)[C@H]2C[C@@H]1O`, for which the Potency was 13.3 µM (active).
In the case of `C/C=C/c1cc2c(c(=O)o1)C(=O)[C@@H](O)[C@H](C)O2`, the Potency was 14.9 µM (active).
As to `O=C1CCC(=O)N(O)CCCCCNC(=O)CCC(=O)N(O)CCCCCNC(=O)CCC(=O)N(O)CCCCCN1`, the “activity change, negative = inhibition” value was -24.2% (inactive).
Same read-out and setting: as for `CC1=C(C)C(=O)OC(C(C)C2(O)CCC3C4C5OC5C5(O)CC=CC(=O)C5(C)C4CCC32C)C1` (configuration not stated), the figure is 3.81% (inactive).
`C[C@H](CCC(O)C(C)(O)CO)[C@@]1(O)CC[C@@]2(C)C3=C(CC[C@@]21C)[C@@]1(C)CCC(OC(=O)CCC(=O)O)C(C)(C)[C@@H]1CC3` (some centres not stated): the Potency is 14.9 µM (active).
For `COc1cc(C2C3=C(Cc4cc5c(cc42)OCO5)C(=O)OC3)cc(OC)c1OC` (configuration not stated), the “activity change, negative = inhibition” value was -18% (inactive).
Consider `CO[C@@H]1[C@H](O)[C@@H](C)O[C@@H](OC[C@@H]2C(C)OC(=O)/C=C/[C@H](C)C(O[C@@H]3O[C@H](C)CC4(OC(=O)O[C@@H]4C)C3O)[C@@H](C)CC(C)C(=O)/C=C/[C@H]3OC23)[C@@H]1OC` (some centres not stated), for which the Potency was 18.8 µM (active).
In the case of `C=C[C@@](C)(O)CC[C@@H]1[C@@]2(C)CCCC(C)(C)[C@@H]2CC[C@@]1(C)O`, the “activity change, negative = inhibition” value was -22.6% (inactive).
Take `COc1ccc([C@@H]2c3cc4c(cc3C(=O)[C@H](C)C2C)OCO4)cc1OC` (some centres not stated): the “activity change, negative = inhibition” value is 3.76% (inactive).
With `CC1=C[C@H]2[C@H]3C(=O)C(c4ccc(O)cc4)=C[C@@]3(c3ccc(O)cc3)[C@@H]1C(=O)[C@]2(C)O`, the “activity change, negative = inhibition” value was -11% (inactive).
Turning to `C/C(=C\[C@H](C)C(=O)/C=C/CC1CC(=O)NC(=O)C1)[C@@H]1OC(=O)CCCC/C=C/[C@H](O)[C@@H](O)[C@@H]1C`, the Potency was 11.8 µM (active).
The same measure, in the same setting: the same measure for `C/C1=C/[C@@H](C)[C@H](O)C/C=C/CC/C=C/C(=O)O[C@@H]1[C@H](C)C(=O)CCCC1CC(=O)NC(=O)C1`: 18.8 µM (active).
